# According to PubChem BioAssay (Tox21):
# Where “and” joins values, the source holds several entries; their conditions need not be identical. Equal entries are not always repeated. Results filed as inconclusive are left out. Where a call stands in place of a potency, no number is given. The source holds several records for some structures; these can differ, active in one and inactive in another. Calls of active or inactive are those of the source. Calls come from the whole dose curve; as a rule, active = well fitted curve in the direction sought with a large enough effect in the repeat runs; inconclusive = weak or mixed curves; inactive = no such curve, though single readings can be large; an effect the other way counts as inactive or inconclusive.
# Tests used:
# [1] = A CellTox Green Cytotoxicity Assay to monitor cytotoxicity in HEK293 cells - 40 hour (AID 1224871); settings: CellTox Green fluorescence; series mostly up to 76.8 µM; note: nearly all actives have a fitted effect of over 45% in size; note: potency is the fitted concentration of half-maximal effect
# In short: (§1)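 Dead-cell fluorescence measured kinetically: asymmetric cyanine dye, HEK293, 600 cells/well, 5 h settle, 23 nL cpd/DMSO, 37 C, reads 0–40 h every 8 h.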
# [2] = qHTS RealTime-Glo MT Cell Viability Assay in HepG2 cells - 8 hour (AID 1224873); settings: RealTime-Glo luminescence; series mostly up to 76.8 µM; note: nearly all actives have a fitted effect of over 55% in size
# In short: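 HepG2 cells (600/well) mixed with RealTime-Glo MT reagent, settled 5 h at 37 C/5% CO2 before compound addition. Nonlytic NanoLuc luminescence from viable-cell prosubstrate reduction read repeatedly during 40 h treatment at 37 C.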
# [3] = A CellTox Green Cytotoxicity Assay to monitor cytotoxicity in HEK293 cells - 24 hour (AID 1224875); settings: CellTox Green fluorescence; series mostly up to 76.8 µM; note: nearly all actives have a fitted effect of over 45% in size; note: potency is the fitted concentration of half-maximal effect
# In short: as §1
# [4] = A CellTox Green Cytotoxicity Assay to monitor cytotoxicity in HepG2 cells - 16 hour (AID 1224876); settings: CellTox Green fluorescence; series mostly up to 76.8 µM; note: nearly all actives have a fitted effect of over 45% in size; note: potency is the fitted concentration of half-maximal effect
# In short: (§2)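 First, HepG2 cells (600/well) mixed with reagent were plated; second, after 5 h at 37 C they received compounds via pintool; third, fluorescence was measured at 0 h through 40 h at 8 h intervals.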
# [5] = qHTS RealTime-Glo MT Cell Viability Assay in HepG2 cells - 32 hour (AID 1224877); settings: RealTime-Glo luminescence; series mostly up to 76.8 µM; note: nearly all actives have a fitted effect of over 55% in size; note: potency is the fitted concentration of half-maximal effect
# In short: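 Cells + NanoLuc/prosubstrate dispensed (600 cells/well) → 5 h at 37 C/5% CO2 → compounds in DMSO transferred → 40 h incubation at 37 C, luminescence read at 0, 8, 16, 24, 32, 40 h.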
# [6] = A CellTox Green Cytotoxicity Assay to monitor cytotoxicity in HepG2 cells - 24 hour (AID 1224878); settings: CellTox Green fluorescence; series mostly up to 76.8 µM; note: nearly all actives have a fitted effect of over 45% in size; note: potency is the fitted concentration of half-maximal effect
# In short: as §2
# [7] = qHTS RealTime-Glo MT Cell Viability Assay in HEK293 cells - 40 hour (AID 1224874); settings: RealTime-Glo luminescence; max response: stronger effect = lower value; note: nearly all actives have a fitted effect of over 50% in size; note: potency is the fitted concentration of half-maximal effect
# In short: (§3)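 600 HEK293 cells per well, dispensed already mixed with RealTime-Glo MT reagents. Compound dosing came 5 h later. The same wells were read for luminescence at 0, 8, 16, 24, 32 and 40 h of exposure at 37 C.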
# [8] = A CellTox Green Cytotoxicity Assay to monitor cytotoxicity in HepG2 cells - 40 hour (AID 1224879); settings: CellTox Green fluorescence; series mostly up to 76.8 µM; note: nearly all actives have a fitted effect of over 40% in size; note: potency is the fitted concentration of half-maximal effect
# In short: as §2
# [9] = qHTS RealTime-Glo MT Cell Viability Assay in HEK293 cells - 0 hour (AID 1224880); settings: RealTime-Glo luminescence; series mostly up to 76.8 µM; note: nearly all actives have a fitted effect of over 45% in size; note: potency is the fitted concentration of half-maximal effect
# In short: as §3
# [10] = qHTS RealTime-Glo MT Cell Viability Assay in HEK293 cells - 16 hour (AID 1224872); settings: RealTime-Glo luminescence; series mostly up to 76.8 µM; note: nearly all actives have a fitted effect of over 50% in size; note: potency is the fitted concentration of half-maximal effect
# In short: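 Tox21 10K qHTS, HEK293, 600 cells/well, RealTime-Glo reagent co-dispensed with cells; 5 h preincubation, compound by pintool, 37 C, luminescence at 0–40 h.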
Compound,Potency [1],Potency [2],Potency [3],Potency [4],Potency [5],Potency [6],max response [7],Potency [8],Potency [9],Potency [10],Potency [7]
Clc1ccc2cc3ccccc3cc2c1,inactive,inactive,inactive,inactive,inactive,inactive,,,,,
CCCCCCCCCCCCCCCS(=O)(=O)Oc1ccccc1,inactive,inactive,inactive,inactive,inactive,inactive,-18% (inactive),inactive,inactive,,
Cc1oc(-c2ccccc2)nc1CCC(=O)c1ccc(CC2SC(=O)NC2=O)cc1 (centres undefined),inactive,,inactive,inactive,inactive,inactive,-22.3% (inactive),inactive,inactive,inactive,
O=C(O)c1ccc(Cl)c(Cl)c1,inactive,,inactive,inactive,inactive,inactive,2.99% (inactive),,inactive,inactive,
CC/C(=C(\c1ccc(O)cc1)c1ccc(OCCN(C)C)cc1)c1ccccc1,43.8 µM (active),,49.1 µM (active),,61.8 µM (active),55.1 µM (active),,55.1 µM (active),inactive,24.6 µM (active),17.4 µM (active)
Cn1cc(C(=O)[C@@H]2CCc3nc[nH]c3C2)c2ccccc21,inactive,inactive,inactive,inactive,inactive,inactive,,inactive,inactive,,
CS(=O)(=O)CCNCc1ccc(-c2ccc3ncnc(Nc4ccc(OCc5cccc(F)c5)c(Cl)c4)c3c2)o1,inactive,,inactive,inactive,,,,,0.674 µM (active),19 µM (active),
CCC(N)(CO)CO,,inactive,inactive,inactive,inactive,inactive,11.9% (inactive),inactive,inactive,inactive,
Cc1cc2c(cc1C(F)(F)F)N(C(=O)Nc1ccc(Oc3cccnc3C)nc1)CC2,inactive,,inactive,inactive,,,,,inactive,,5.58 µM (active)
Cc1[nH]nc2c1N=C(c1ccccc1Cl)c1cc([N+](=O)[O-])ccc1N2,inactive,,inactive,inactive,inactive,inactive,,inactive,inactive,,
CCCCCCOC(=O)c1ccc(O)cc1,,inactive,inactive,8.71 µM (active),inactive,43.7 µM (active) and 9.77 µM (active),,43.7 µM (active) and 11 µM (active),inactive,43.7 µM (active) and 21.9 µM (active),43.7 µM (active) and 21.9 µM (active)
O=C1c2c(O)ccc(Nc3ccc(CCO)cc3)c2C(=O)c2c([N+](=O)[O-])ccc(O)c21,inactive,,inactive,inactive,inactive,inactive,-18.6% (inactive),inactive,inactive,,
CC(C)C(C)(C)C(C)(C)C(C)(C)S,inactive,,inactive,inactive,inactive,inactive,0.74% (inactive),inactive,inactive,,
CC1=NC(C)OC1C (centres undefined),,inactive,inactive,inactive,inactive,inactive,0.967% (inactive),inactive,inactive,inactive,
CN(C)[C@@H]1C(=O)C(C(N)=O)=C(O)[C@@]2(O)C(=O)C3=C(O)c4c(O)cccc4C[C@H]3C[C@@H]12,,inactive,inactive,inactive,inactive,inactive,1.21% (inactive),inactive,,inactive,
O=c1cc(-c2ccc(O)cc2)oc2cc(O)cc(O)c12,inactive and 43.6 µM (active),,inactive,inactive and 27.5 µM (active),inactive,inactive and 34.7 µM (active),,38.9 µM (active),,,
CNCc1cc(F)ccc1Oc1ccc(Cl)c(Cl)c1,49 µM (active),,49 µM (active),54.9 µM (active),54.9 µM (active),49 µM (active),,49 µM (active),,,43.6 µM (active)
